Hits are enriched below; roughly 7.3% of the tested compounds scored in any of these assays.
HCV inh: qHTS Assay for Inhibitors of Hepatitis C Virus (HCV); Huh7.5.1 HCVcc-Cre infection, luciferase reporter, 44 h; Potency, µM (doses to about 41.8 µM), without a hit: at the top dose activity change, negative = inhibition, most hits filed as inhibitors; hit rate 3.4% among 340,000; active = well fitted inhibition curve with a large enough effect; inconclusive = small, poorly fitted or top-dose-only effect, or another doubt; inactive = no such curve, though single readings can be large or run the other way; also: potency is read from the fitted curve at half-maximal effect
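Cells seeded at 1,000/well and cultured 4 h, then compounds added followed by HCVcc-Cre virus (~0.5 moi). After 44 h further culture, luciferase substrate was added, plates held 15 min at room temperature, and luminescence read for 15 sec.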
Vaccinia mCherry: qHTS for Stage-Specific Inhibitors of Vaccinia Orthopoxvirus: mCherry Reporter Primary qHTS; Potency, µM (doses to about 36.5 µM), without a hit: top-dose activity change, negative = inhibition, usual class: inhibitors; hit rate 0.63% among 310,000; Vaccinia virus mCherry reporter infection, fluorescence; calls by dose curve; tested in A549 cells; also: potency is read from the fitted curve at half-maximal effect; nearly all actives have a fitted effect of over 35% in size
Vaccinia Venus: qHTS for Stage-Specific Inhibitors of Vaccinia Orthopoxvirus: Venus Reporter Primary qHTS; Vaccinia virus Venus reporter expression, fluorescence; Potency, µM (top dose mostly 36.5 µM), for inactives: at the highest dose activity change, negative = inhibition, actives largely listed as inhibitors; hit rate 0.46% among 330,000; calls by dose curve; tested in A549 cells; also: potency is read from the fitted curve at half-maximal effect; nearly all actives have a fitted effect of over 30% in size
FMDV inh: High Throughput Screening for Foot and Mouth Disease Virus Antivirals | FMDV antiviral cell-based qHTS | AID 1159524, 2015 | hit rate 1.2% among 410,000 | Potency, µM (titrated, usually from 57.9 µM), without a hit: top-dose activity change, negative = inhibition, usual class: inhibitors; calls by dose curve; tested in HEK293T cells; also: read-out not given here; potency is read from the fitted curve at half-maximal effect; nearly all actives have a fitted effect of over 45% in size
HCMV inh: qHTS Assay for inhibitors of the human cytomegalovirus (HCMV); HFF cells, HCMV-luciferase reporter, 72 h; active compounds read low; activity change, negative = inhibition, % at 57.5 µM; hit rate 4.5% among 410,000; AID 1259415, 2018; in the data active = activity change below about -60%; inconclusive = no clear call, values can overlap the other calls; inactive = above about -39%
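After 16 h attachment at 37C, HFF cells received test compound and HCMV-luciferase (1 PFU/cell); reporter luminescence read 72 h later, data normalized against buffer-only and known inhibitor Salinomycin.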
An asterisk follows results filed as active; i = inactive; u = inconclusive; x = no result shown; ! = a repeat was not active; [ ] = dose if it differs, or a comment. % is scaled to controls: 0 for no effect and ±100 for the full control effect.

SMILES	HCV inh	Vaccinia mCherry	Vaccinia Venus	FMDV inh	HCMV inh
Cc1ccc(-c2csc(NC(=O)C3=NN(c4ccccc4)C(=O)CC3)n2)cc1	u	-6%	-7%	28µM*	-27
Cc1cc(Nc2ccc(F)cc2C)n2nc(C)nc2n1	15%	x	x	-7%	18
O=C(C=Cc1ccccc1)c1c[nH]c2ccccc2c1=O	11µM*	u	-29%	-18%	-77*
CCN(CCNC(=O)C1CCN(Cc2nc(-c3ccc(Cl)cc3)oc2C)CC1)c1ccccc1	-43%	13µM*	u	u	27
CC(C)c1ccc2c(c1)C(N1CCNCC1)Cc1ccc(F)cc1S2 (centres undefined)	u	11µM*	u	-5%	-98*
CN(C)c1nc(N/N=C/c2ccccc2O)nc(Nc2ccc(F)cc2)n1	u	7.9µM*	u	u	u
CCOC(=O)c1ccc(Oc2c(C)oc3cc(OS(C)(=O)=O)ccc3c2=O)cc1	u	-19%	-13%	0%	-77*
CC(CC(=O)c1ccccc1)=NCCCN=C(C)CC(=O)c1ccccc1	x	i	-11%	12%	-15
Cc1ccc(Oc2ccc(S(=O)(=O)N3CCOCC3)cc2C(N)=O)c(-n2nc3ccccc3n2)c1	-14%	x	u	-23%	-85*
COc1ccc2[nH]cc(CCNC(=O)Cc3c(F)cccc3Cl)c2c1	u	-5%	-12%	-14%	-16
Cc1ccc(O)c(C(=O)c2cnn(C(=O)COc3ccc(Cl)cc3)c2)c1	-1%	-4%	0%	-4%	-61*
COc1ccccc1NS(=O)(=O)c1cccc(NC(=O)NC2CCCCC2)c1	u	-13%	u	-16%	-76*
O=C(Nc1cc(Cl)ccc1N1CCOCC1)c1ccc(N2CCCCC2)c([N+](=O)[O-])c1	u	-9%	-18%	1%	0
Cc1nn(-c2ccccc2)c(Cl)c1C1C(C#N)=C(N)Oc2n[nH]c(C)c21 (centres undefined)	6%	i	-16%	0%	-103*
COC(=O)C1Cc2ccccc2CN1C(=O)CCl (centres undefined)	u	-25%	u	22µM*	u
COc1cc(CN2CCC3(CCC(CNC(=O)c4ccccc4)O3)CC2)cc(OC)c1 (centres undefined)	x	i	-6%	-10%	x
CN(c1ccccc1)S(=O)(=O)c1ccc(C(=O)Nc2nnc(-c3ccco3)o2)cc1	u	u	-23%	-18%	-95*
CCCCCCCCN1C(=O)[C@H](CC(=O)NCCCN2CCCC2=O)C[C@@]2(C(=O)OC)CCCCC=C12	x	-12%	-17%	0%	5
COc1ccc(OC)c(CN2CCN(C(=O)c3cc(S(=O)(=O)Nc4ccccc4OC)ccc3C)CC2)c1	14µM*	-6%	-28%	-12%	-8
CCC(C)(C)NC(=O)C(c1cccc(OC)c1OC)N(C(=O)CCC(=O)Nc1cc(C)on1)C(C)C (centres undefined)	17%	-1%	-12%	-16%	-79*
O=c1c(Cl)c(Cl)cnn1-c1ccccc1	4µM*	x	x	u	-100*
Cc1[nH]c2ccccc2c1C(=O)CSC(=S)N1CCN(C)CC1	-24%	x	x	41%	-62*
CCN(CC)S(=O)(=O)c1ccc(NC(=O)c2ccc(N(C)S(C)(=O)=O)cc2)cc1	4.5µM*	x	u	4µM*	-67*
COC(=O)c1scc(C)c1NC(=O)Nc1ccccc1	19%	x	-4%	-13%	-99*
CCn1c(=O)c2sccc2n2c(CCC(=O)Nc3ccc(F)cc3)nnc12	x	2%	-8%	-12%	3
SMILES	HCV inh	Vaccinia mCherry	Vaccinia Venus	FMDV inh	HCMV inh
c1ccc(-c2nnc(-c3ccccn3)nc2NC2CCCCC2)cc1	1.6µM*	3.5µM*	u	2%	-100*
Cc1oc(-c2ccc3c(c2)OCCO3)cc1C(=O)NCC(=O)O	17%	-13%	-9%	28µM*	-13
COc1ccc(C(CNC(=O)c2cc3c(s2)CCC(C)C3)N2CCCC2)cc1 (centres undefined)	10µM*	x	x	9%	u
O=[N+]([O-])c1ccccc1-c1onc(-c2ccccc2Br)c1Br	x	x	x	x	11
CCOC(=O)c1c(-c2ccccc2)oc2ccc(OC)cc12	11µM*	x	5%	-5%	9
Cc1ccc(CCNS(=O)(=O)c2ccc3c(c2)CCN3C(=O)CCC(=O)O)cc1	x	2%	7%	17%	22
CCN(CC)c1ccc(C(=O)Nc2cccc(F)c2)cc1	10µM*	x	u	-16%	-24
CN(Cc1cccc(F)c1)C(=O)c1ccc(S(=O)(=O)N2CCCCCC2)cc1	-7%	-14%	-5%	-4%	-16
Fc1cc(F)cc(NC(=S)Nc2ccccc2N2CCOCC2)c1	-22%	-19%	-9%	-26%	-62*
COC(=O)C1=C(C)N(Cc2ccc(C)cc2)C(=O)/C1=C\c1ccc(O)c(OC)c1	-6%	x	u	u	119
Cn1c(-c2ccncc2)nc2ccccc21	6%	x	x	-9%	7
O=C(NCC(c1cccnc1)N1CCc2ccccc2C1)C(=O)Nc1ccccc1 (centres undefined)	x	-14%	-14%	-9%	33
CCOC(=O)Cc1csc(NC(=O)CSc2nc(=O)[nH]c3c2CCC3)n1	-16%	i	-10%	-12%	-2
COc1ccc(OC)c(CNC(=O)NCc2noc3ccc(C)cc23)c1	x	-2%	4%	-16%	14
CC1=C(C(=O)N(C(C)C)C(C)C)CC(CC(=O)NCCN2CCOCC2)C(=O)N1CCC1=CCCCC1 (centres undefined)	x	10%	-1%	-16%	-1
COc1cc2sc(-c3ccc(S(C)(=O)=O)cc3)c(-c3ccc4c(c3)OCO4)c2cc1OC	2.8µM*	u	-18%	-20%	-28
Cc1csc(NC(=O)c2ccccc2O)n1	26%	x	-16%	30%	59
O=C(CCS(=O)(=O)c1nc(-c2cccs2)cc(C(F)(F)F)n1)Nc1cc(Br)ccc1O	x	-14%[7.34 µM]	-10%[7.34 µM]	14µM*	-100*
Cc1cccc(/C=C2/Sc3ccc(C(=O)NCCCN4CCOCC4)cc3NC2=O)c1	x	x	x	x	-31
Cc1ccc(NC(=O)c2ccc(Cl)c(S(=O)(=O)N3CCCCCC3)c2)nc1	u	-13%	-11%	u	-68*
CCc1ccc(C(=O)NC(Cc2c[nH]c3ccccc23)C(=O)OCC(=O)c2ccc(Br)cc2)cc1 (centres undefined)	x	-21%	-6%	31%	0
CCOc1ccc(-n2c(-c3ccc(Br)cc3)cc3c2CC(C)(C)CC3=O)cc1	x	-9%	-6%	u	-21
COc1ccc(-c2c3c(=O)n(C)c(=O)n(C)c3c3n2-c2ccccc2NC3c2ccc(OC)cc2)cc1 (centres undefined)	x	-23%	-14%	-25%	28

Screens from PubChem.
